From PubChem BioAssay AID504558 (Broad Institute, 2011) come the findings set out here.

Out of some 350,000 compounds screened, about 2,400 (0.69%) were called active. Shown is part of a subset that was picked to be rich in actives. A number with no mark means an inactive call. Rule as the data show it: active = inhibition above about 41%; inconclusive = no clear call, values can overlap the other calls; inactive = below that.

The experiment is described as follows: EBV LMP1-driven NF-kappaB luciferase reporter inhibitors, primary screen, cell-based, luminescence, single point (AID 504558).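 Also: 0% = neutral control wells and 100% = reference inhibitor control.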 The conditions noted are these: LMP1-induced NF-kappaB luciferase reporter cells, at 12.5 µM, hits give high values. Background: In a reporter assay the amount or activity of a reporter protein is the signal.
Turning to `O=C(c1ccccc1)C(O)(CN1CCCCC1)c1ccccc1` (stereo not given), the inhibition was 10.5%.

As to `CCC/C(=N\O)c1c[nH]c2ccccc12`, the inhibition was -1.7%.

For `C[C@]12CC[C@H](O)C[C@H]1CC[C@@H]1C2CC[C@]2(C)[C@@H](C3=CC(=O)OC3)[C@@H](O)C[C@]12O` (stereo not given in full), the inhibition was 37%.

Consider `c1cc2c(cc1[C@H]1OC[C@H]3[C@@H]1CO[C@@H]3c1ccc3c(c1)OCO3)OCO2`, for which the inhibition was -19.4%.

Consider `CCN1C(=O)C(=Cc2c(C)n(CC(=O)NCC3CCCO3)c3ccccc23)C(=O)N(CC)C1=S` (stereo not given), for which the inhibition was 0.11%.

Turning to `CCOC(=O)CC(SP1(=S)OCC2(CCCCO2)C(C2CCCCO2)O1)C(=O)OCC` (stereo not given), the inhibition was -9.32%.

Turning to `CN(C)CCN(CC1CCCN(Cc2ccccc2F)C1)C(=O)Cc1ccc(F)c(F)c1` (stereo not given), the inhibition is -8.27%.

As for `CC(=O)OC1C2(CC3N4C(=O)C5(CO)SSC4(CC31O)C(=O)N5C)OC(C)C(C)(C)C2=O` (stereo not given), the inhibition is 86.8% (active).

`CN(C)C(=O)Oc1ccc(NC(=O)N2CCOCC2)cc1`: the inhibition was 3.17%.

In the case of `CCC(=O)OC(Cc1ccccc1)(c1ccccc1)C(C)CN(C)C` (stereo not given), the inhibition is 0.604%.

Regarding `CC=C(C)C(=O)OC1CCN2CC=C(COC(=O)C(O)(C(C)OC)C(C)(C)O)C12` (stereo not given), the inhibition is -5.68%.

Regarding `CCCC[N+]1(C)C2CC(OC(=O)C(CO)c3ccccc3)CC1C1OC12` (stereo not given), the inhibition was -0.864%.

With `CC(C)c1c(CN(C)C(C)Cc2ccccc2)n(C)n(-c2ccccc2)c1=O` (stereo not given), the inhibition is 46.3% (active).

For `O=C1C2(Cl)C3(Cl)C4(Cl)C(Cl)(Cl)C5(Cl)C3(Cl)C1(Cl)C5(Cl)C24Cl` (stereo not given), the inhibition is 6.24%.

Consider `Clc1cccc(Cl)c1Cl`, for which the inhibition is -0.913%.

For the compound `CCC(C)(O)C(=O)OC1C(=O)OC2CC3C(C)=CC(=O)C(O)C3(C)C3C4(O)OCC23C1C(C)C4O` (stereo not given), the inhibition is 93.7% (active).

Take `NCCc1c[nH]c2ccc(O)cc12`: the inhibition was 0.174%.

For `CN1CCN(c2cc(N3CCNCC3)ccc2[N+](=O)[O-])CC1`, the inhibition is -3.51%.

Take `COc1cccc(-c2nc3ccc(N4CCN(C)CC4)cc3[nH]2)c1`: the inhibition is 55.9% (active).

In the case of `COC1C(O)C(C)OC(OC2CCC3(C=O)C(CCC4C3CCC3(C)C(C5=CC(=O)OC5)CCC43O)C2)C1O` (stereo not given), the inhibition was 89.7% (active).

`CCOc1ccc(-c2cc(C)[n+](CCN(CC)CC)c(-c3ccc(OCC)cc3)c2)cc1`: the inhibition was 34.1%.

Regarding `CN1CCN(Cc2ccc(OC(F)(F)F)cc2)CC1`, the inhibition was -6.99%.

As to `Cc1ccc(-c2nn(CCC#N)cc2C(=O)O)cc1C`, the inhibition was -6.4%.

On to `O=C(NCC1=C(c2ccc3ccccc3c2)C[C@@H]2CC[C@H]1N2Cc1ccco1)c1cccs1`, for which the inhibition was 1.8%.

With `COc1ccc2c(c1)[C@]13CCCCC1C(C2)N(C)CC3` (stereo not given in full), the inhibition was -1.94%.

The term inhibition denotes the relative decrease from the control value, in per cent.
